Test results reported in PubChem BioAssay.
Activity calls are given as the source filed them.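 How the source made its calls, unless noted: active means inhibition of the reporter signal at or above 50%; inactive means inhibition below 50%.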

Key:
[1] = inhibitors of TNFa-induced NFkB p65 translocation, primary screen, imaging, HUVEC, MLSMR starter and 10KST1 sets (AID 438;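 active means inhibition above 20% together with a positive visual image hit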;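 further: compound added about 3h40 before a 20 min TNFalpha stimulation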;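 on inhibition: signal is the nuclear over cytoplasmic p65 intensity ratio per well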); conditions: HUVEC TNFa-induced p65 nuclear translocation; cell count: measured here: nuclei count (cytotoxicity indicator), at 2.08 µM; inhibition: at 2 µM, stronger effect = higher value, 0% TNFa-plus-vehicle, 100% no-TNFa wells
[2] = inhibitors of mutant huntingtin aggregation, primary screen, imaging, exon1htt(103Q)mCFP cells, high-content imaging (AID 483;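 active means visual image review flags a hit and inhibition of aggregation exceeds 20%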;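 further: compound exposure lasted 3 days before fixation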;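 on nuclei count: percent of the per-plate median nuclei count of sample wells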); conditions: exon1htt(103Q)mCFP cell line, aggregate imaging, at 2 µM; inhibition of aggregation: stronger effect = higher value; nuclei count: measured here: cell count, toxicity
[3] = inhibitors of E-selectin induction by TNFa, primary screen, imaging, HUVEC, immunofluorescence, MLSMR starter and 10KST1 sets (AID 487;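 active means visually confirmed hit in the image check and inhibition above 20%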;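 on inhibition: signal is fraction of cell area covered by stained E-selectin grains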;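 on nuclei count: 100% = median nuclei count of all wells on the same plate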); conditions: HUVEC TNFalpha-induced E-selectin immunofluorescence imaging, at 2 µM; inhibition: stronger effect = higher value; nuclei count: measured here: cell number, toxicity
[4] = biological target: Voltage-gated potassium channel subunit beta-2 (Rattus norvegicus) (UniProt P62483); test: KvBeta enzyme negative modulators, primary screen, biochemical, NADPH fluorescence (AID 622;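 active means fluorescence slope higher than the sample average by over 3 SD, cut at about -0.22 in these data, passing the limit was not always enough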;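 further: slope of raw intensity against log time taken from 70 to 1610 s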); conditions: recombinant KvBeta, 4-cyanobenzaldehyde reduction, at 10 µM, stronger effect = higher value
[5] = biological target: Voltage-gated potassium channel subunit beta-2 (Rattus norvegicus) (UniProt P62483); test: KvBeta positive modulators, primary screen, biochemical, NADPH fluorescence (AID 623;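 active means NADPH fluorescence slope more negative than the mean of all samples by about 3 SD, 99.7% confidence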;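 further: fluorescence intensity change per second fitted from 20 to 320 s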); conditions: Recombinant KvBeta, NADPH fluorescence decrease slope, 10 min; at 10 µM; stronger effect = lower value
[6] = biological target: Alpha-2C adrenergic receptor (Homo sapiens) (UniProt P18825); test: modulators of alpha2C/GIRK thallium flux, primary screen, cell-based, HEK293 alpha2C/GIRK1/2 (AID 624;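 active means fluorescence slope after compound addition differing from the mean of all screened samples at 99.7% confidence, in either direction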;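 further: slope of fluorescence ratio to pre-addition baseline per second over 15 to 24 s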); conditions: thallium flux BTC fluorescence, at 10 µM, actives lie on both sides
[7] = inhibitors of Sendai virus-induced IRF3 signaling, primary screen, TLR/RLR signaling modifier project, cell-based, Sendai virus stimulus, luciferase, 10K MLSCN set (AID 602276;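 active means inhibition at or above 50% at 10 µM; inactive means inhibition below 50%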;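 further: firefly luciferase from ISG56 promoter only with Renilla not read in this screen; 0% = Sendai virus plus DMSO and 100% = medium plus DMSO without virus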); conditions: HEK293 RL24 IRF3 luciferase reporter, at 10 µM, stronger effect = higher value
[8] = inhibitors of poly I:C-induced TLR3 signaling, primary screen, cell-based, poly I:C stimulus, luciferase, 10K MLSCN set (AID 602277); conditions: HEK293-TLR3 RL24 IRF3 luciferase reporter, at 10 µM, stronger effect = higher value

Chain of Voltage-gated potassium channel subunit beta-2 (Rattus norvegicus) (P62483 whole entry, looked up): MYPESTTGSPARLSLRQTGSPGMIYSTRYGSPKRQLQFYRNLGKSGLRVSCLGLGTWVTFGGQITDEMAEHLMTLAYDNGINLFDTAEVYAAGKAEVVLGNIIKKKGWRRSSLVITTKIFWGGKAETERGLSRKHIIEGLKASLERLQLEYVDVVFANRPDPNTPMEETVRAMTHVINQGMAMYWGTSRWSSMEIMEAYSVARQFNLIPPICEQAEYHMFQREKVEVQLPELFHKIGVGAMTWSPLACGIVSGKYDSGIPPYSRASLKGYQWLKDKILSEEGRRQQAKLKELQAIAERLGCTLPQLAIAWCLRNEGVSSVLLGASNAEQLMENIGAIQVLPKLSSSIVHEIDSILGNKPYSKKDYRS
Chain of Alpha-2C adrenergic receptor (Homo sapiens) (P18825 whole entry, looked up): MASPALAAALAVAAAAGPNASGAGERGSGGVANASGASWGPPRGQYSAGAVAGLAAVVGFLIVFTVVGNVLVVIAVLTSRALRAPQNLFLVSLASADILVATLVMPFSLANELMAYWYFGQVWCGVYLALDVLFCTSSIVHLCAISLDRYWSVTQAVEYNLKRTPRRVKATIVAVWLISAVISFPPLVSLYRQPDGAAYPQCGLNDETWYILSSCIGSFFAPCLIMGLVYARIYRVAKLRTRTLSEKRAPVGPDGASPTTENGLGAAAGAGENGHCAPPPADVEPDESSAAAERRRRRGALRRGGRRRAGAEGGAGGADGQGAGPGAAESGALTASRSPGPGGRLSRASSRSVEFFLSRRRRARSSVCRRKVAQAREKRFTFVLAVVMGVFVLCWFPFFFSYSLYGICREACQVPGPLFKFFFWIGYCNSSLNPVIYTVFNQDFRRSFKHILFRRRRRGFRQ

| Compound | cell count [1] | inhibition [1] | inhibition of aggregation [2] | nuclei count [2] [%] | inhibition [3] | nuclei count [3] [%] | fluorescence slope [4] | NADPH fluorescence slope [5] | slope [6] | inhibition [7] | inhibition [8] |
| --- | --- | --- | --- | --- | --- | --- | --- | --- | --- | --- | --- |
| Cc1cc(=O)n(C)c(=O)n1CCCNc1ccccc1 | 489 | -13.1% (inactive) | -3% (inactive) | 126 | -19.5% (inactive) | 113 | -0.333 (inactive) | -3.7e-05 (inactive) | 0.00566 (inactive) | -2.79% (inactive) | 6.15% (inactive) |
| CCOC(=O)C1=C(N)OC2=C(C(=O)CC(C)(C)C2)C1c1ccco1 (stereo not drawn) | 382 | 1% (inactive) | -38.9% (inactive) | 104 | -61.3% (inactive) | 110 | -0.566 (inactive) | 5.5e-05 (inactive) | 0.00621 (inactive) | -0.305% (inactive) | -16.2% (inactive) |
| Cc1ccc(CSC2=NCCN2C(=O)C2CC2)cc1 | 221 | -0.8% (inactive) | 7.2% (inactive) | 100 | -26.8% (inactive) | 107 | -0.604 (inactive) | -2e-05 (inactive) | 0.00584 (inactive) | 11% (inactive) | 11.8% (inactive) |
| COc1ccc(NC(=O)CSc2nnc(Cc3cccn3C)n2-c2ccc(F)cc2)cc1 | 576 | 1.1% (inactive) | -14.5% (inactive) | 23.2 | -72.7% (inactive) | 112 | -0.577 (inactive) | 1.2e-05 (inactive) | 0.00735 (inactive) | 15% (inactive) | 18.7% (inactive) |
| O=C(NCC1CCCO1)C1CCCN(Cc2cnn(-c3ccccc3)c2-n2cccc2)C1 (stereo not drawn) | 292 | 0.8% (inactive) | 5.3% (inactive) | 86.3 | -10.5% (inactive) | 92.7 | -0.39 (inactive) | 3.8e-06 (inactive) | 0.0039 (inactive) | -11.1% (inactive) | -10.8% (inactive) |
| COc1cccc(OC)c1OCCNCCO | 632 | -3.4% (inactive) | 7.9% (inactive) | 118 | 8.1% (inactive) | 90.6 | -0.436 (inactive) | 3.2e-05 (inactive) | 0.00544 (inactive) | 13.1% (inactive) | 20.6% (inactive) |
| CCc1ccc(NC(=O)CS(=O)CC(=O)NCC2OCCc3ccccc32)cc1 (stereo not drawn) | 698 | -4.5% (inactive) | 6.4% (inactive) | 102 | -119% (inactive) | 114 | -0.415 (inactive) | -3.6e-05 (inactive) | 0.00515 (inactive) | 9.39% (inactive) | 13.4% (inactive) |
| CCOc1cccc(-c2nnc3sc(COc4ccc(OC)cc4)nn23)c1 | 534 | 7.7% (inactive) | -2.2% (inactive) | 95.7 | -93.7% (inactive) | 118 | -0.433 (inactive) | -3.1e-05 (inactive) | 0.00731 (inactive) | 7.6% (inactive) | 17.6% (inactive) |
| CC(=O)N1CCN(C(=O)COc2ccc(Br)cc2)CC1 | 518 | -6.3% (inactive) | -1.5% (inactive) | 93.7 | -21.9% (inactive) | 139 | -0.592 (inactive) | -5.6e-05 (inactive) | 0.00597 (inactive) | 5.88% (inactive) | 13.4% (inactive) |
| O=c1oc2c3c4c(cc2s1)CCCN4CCC3 | 441 | 7.4% (inactive) | -6.4% (inactive) | 100 | -17.7% (inactive) | 119 | -0.463 (inactive) | -6e-05 (inactive) | 0.00368 (inactive) | 7.3% (inactive) | 31.7% (inactive) |
| CCc1nnc(NC(=O)c2ccc(S(=O)(=O)N(CC(C)C)CC(C)C)cc2)o1 | 415 | -1.4% (inactive) | 2.2% (inactive) | 94.8 | 12.8% (inactive) | 81.5 | -0.507 (inactive) | -1.1e-05 (inactive) | 0.00793 (inactive) | 8.12% (inactive) | 15.2% (inactive) |
| CCOc1ccc(N2C(N)=NC(N)=NC2(C)C)cc1 | 401 | 2.5% (inactive) | 5.2% (inactive) | 103 | -19.5% (inactive) | 105 | -0.644 (inactive) | 5.9e-05 (inactive) | 0.00717 (inactive) | 11.2% (inactive) | 26.1% (inactive) |
| Cc1ccc(C)c(NC(=O)CC(NCCCN2CCOCC2)C(=O)O)c1 (stereo not drawn) | 494 | -13.6% (inactive) | 2.6% (inactive) | 71.5 | -34.4% (inactive) | 81.2 | -0.512 (inactive) | 3.9e-05 (inactive) | 0.00589 (inactive) | 19.6% (inactive) | 20.7% (inactive) |
| Cc1ccc(S(=O)(=O)N2CCN(CCO)CC2)cc1-c1nnc2c3ccccc3c(C)nn12 | 357 | -0.4% (inactive) | -26.9% (inactive) | 102 | 8.6% (inactive) | 81 | -0.609 (inactive) | -1.7e-05 (inactive) | 0.00417 (inactive) | 3.73% (inactive) | 9.83% (inactive) |
| O=C(Cn1cc2c(n1)CCCCC2)N1CCc2ccccc21 | 708 | -3.4% (inactive) | 18.5% (inactive) | 103 | -102% (inactive) | 109 | -0.52 (inactive) | -4.3e-05 (inactive) | 0.00739 (inactive) | 7.59% (inactive) | 34.4% (inactive) |
| CCOCC(=O)Nc1sc2c(c1C(=O)OCC)CCCC2 | 300 | -1.6% (inactive) | 16.6% (inactive) | 65.8 | -39.3% (inactive) | 116 | -0.347 (inactive) | -5.2e-05 (inactive) | 0.00551 (inactive) | 9.19% (inactive) | 14% (inactive) |
| COc1cccc(-c2nc3n(n2)C(c2cccs2)C(C(=O)Nc2cccnc2)=C(C)N3)c1 (stereo not drawn) | 735 | -20.1% (inactive) | 30.4% (inactive) | 111 | -65.8% (inactive) | 113 | -0.365 (inactive) | 1.9e-05 (inactive) | 0.00588 (inactive) | 22.3% (inactive) | 32.8% (inactive) |
| CCOC(=O)C1CCN(C(=O)C2(NC(=O)Nc3ccccc3Cl)CCCCC2)CC1 | 568 | -4.9% (inactive) | -41.9% (inactive) | 107 | -54.8% (inactive) | 105 | -0.626 (inactive) | 5.4e-06 (inactive) | 0.0059 (inactive) | 15% (inactive) | 20.6% (inactive) |
| COC(=O)c1c(NC(=O)CSc2nnc(-c3cccnc3)n2Cc2ccco2)sc(C)c1C | 505 | -5.5% (inactive) | 24% (inactive) | 101 | 29.5% (inactive) | 104 | -0.579 (inactive) | -2.7e-05 (inactive) | 0.00567 (inactive) | 4.42% (inactive) | 16.1% (inactive) |
| COc1ccc(CNC(=O)c2cnc3n(c2=O)CCS3)cc1 | 591 | -6.4% (inactive) | 15.6% (inactive) | 97.2 | 15.6% (inactive) | 95.7 | -0.369 (inactive) | 4e-05 (inactive) | 0.00542 (inactive) | 10.9% (inactive) | 29.1% (inactive) |
| CCOC(=O)C1(CC)NC(c2cccc(F)c2)C2C(=O)N(CC)C(=O)C21 (stereo not drawn) | 567 | -7.7% (inactive) | 21.4% (inactive) | 93.8 | -6.6% (inactive) | 70.2 | -0.476 (inactive) | -0.00018 (inactive) | 0.00451 (inactive) | 12.4% (inactive) | 16.3% (inactive) |
| CC(C)CCn1c(NCCc2ccccc2)nc2c1c(=O)n(C)c(=O)n2C | 753 | -8% (inactive) | 1.3% (inactive) | 120 | -17.6% (inactive) | 108 | -0.409 (inactive) | -7.3e-05 (inactive) | 0.00481 (inactive) | 9.59% (inactive) | 32.1% (inactive) |
| Cc1ccccc1-n1c(Cn2c(=O)sc3ccccc32)nnc1SCC(=O)N1CCCC1 | 652 | 8.7% (inactive) | 13.1% (inactive) | 112 | -36.1% (inactive) | 120 | -0.547 (inactive) | -3.9e-05 (inactive) | 0.00766 (inactive) | 12.7% (inactive) | 10.7% (inactive) |
| COCCCNC(=O)c1ccccc1NS(=O)(=O)c1ccc(C)cc1 | 369 | -0.9% (inactive) | -9% (inactive) | 122 | -66.6% (inactive) | 72.3 | -0.423 (inactive) | -1.5e-05 (inactive) | 0.00558 (inactive) | 11.8% (inactive) | 16.1% (inactive) |
| COC(=O)CC1SCCNC1=O (stereo not drawn) | 308 | 0.8% (inactive) | -7.1% (inactive) | 97.9 | 38.9% (inactive) | 98.8 | -0.552 (inactive) | 2e-05 (inactive) | 0.00463 (inactive) | 0.969% (inactive) | -5.15% (inactive) |
| CCOC(=O)CNC(=O)CSc1nc(N(C)C)nc(N2CCOCC2)n1 | 580 | 5.1% (inactive) | -7.9% (inactive) | 110 | -71.8% (inactive) | 111 | -0.517 (inactive) | -4e-05 (inactive) | 0.00497 (inactive) | 18.7% (inactive) | 26.3% (inactive) |
| CCc1ccccc1NC(=O)CSc1ncn[nH]1 | 306 | 9% (inactive) | -8.6% (inactive) | 101 | 40% (inactive) | 102 | -0.397 (inactive) | -1.9e-06 (inactive) | 0.00367 (inactive) | 1.64% (inactive) | 32.7% (inactive) |
| Cc1cccc2cc(CN(CCCO)C(=O)Nc3ccc(Cl)cc3)c(=O)[nH]c12 | 402 | 5.6% (inactive) | -13% (inactive) | 117 | -307% (inactive) | 156 | -0.646 (inactive) | 1e-05 (inactive) | 0.00902 (inactive) | 12.2% (inactive) | -2.7% (inactive) |
